Assay [1] has as its target Glutathione peroxidase 1 (Homo sapiens) (UniProt P07203). In words: Primary qHTS Assay for Inhibitors of Recombinant Selenoprotein Glutathione Peroxidase 1 (GPX1) (AID 1845191). Further: nearly all actives have a fitted effect of over 65% in size. Further: potency means the concentration at half of the fitted maximal effect. The essentials:
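GR-coupled assay: compounds preincubated 30 min at room temperature with GPX1, then reaction started with CHP; final 10 nM GPX1, 1 mM GSH, 0.5 mM CHP, 0.5 mM NADPH, 100 nM GR, 0.01% BSA, pH 7.5 Tris buffer. NADPH fluorescence (340/450 nm) read at 0 and 15 min.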
On the technique in general: In qHTS, concentration-response curves come from the screen itself.

The target in assay [2] is Phospholipid hydroperoxide glutathione peroxidase GPX4 (Homo sapiens) (UniProt P36969). Kind of assay: Primary qHTS Assay for Inhibitors of Recombinant Selenoprotein Glutathione Peroxidase 4 (GPX4) (AID 1845192). Further: nearly all actives have a fitted effect of over 65% in size. Further: potency means the concentration at half of the fitted maximal effect. The essentials:
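GR-coupled assay: recombinant GPX4 preincubated 30 min with compound at room temperature; final 200 nM GPX4, 1 mM GSH, 0.5 mM cumene hydroperoxide, 0.5 mM NADPH, 100 nM GR, 0.01% BSA, pH 7.5 Tris. NADPH fluorescence (340/450 nm) read at 0 and 15 min.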

Assay [3] deals with Metallo-beta-lactamase type 2 (Klebsiella pneumoniae) (UniProt C7C422). In words: qHTS to identify inhibitors of the New Delhi Metallo-beta-lactamase (NDM): assay validation screen against the NCATS LOPAC Collection (AID 1794843).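 Further: nitrocefin turnover by NDM-1 measured as 485 nm absorbance at plateau; series mostly up to about 38 µM.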 The essentials:
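Nitrocefin hydrolysis (50 uM substrate stock) by NDM-1, 2 nM final, was followed by 485 nm absorbance after compound preincubation; buffer was 50 mM HEPES pH 7.0, 1 uM ZnSO4, 0.01% Tween20.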

The target in assay [4] is Luciferin 4-monooxygenase (Photinus pyralis) (UniProt P08659). Kind of assay: Primary firefly luciferase (FLuc) qHTS assay for identification of artifact compounds. (AID 1845220). Further: nearly all actives have a fitted effect of over 60% in size. Particulars: outcome: dose series up to 54.1 µM. Put shortly: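 Titrated compounds were incubated 15 min at RT, protected from light, with luciferin and ATP at 10 uM; reaction started with 10 nM FLuc, luminescence imaged at 5 min, and concentration-response fitted by Hill equation.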

A short description of assay [5]: Primary fluorescence-based thiol-reactive (MSTI) qHTS assay for identification of artifact compounds. (AID 1845221).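 Further: series mostly up to about 54 µM; thiol-reactive compounds lower the probe fluorescence signal; nearly all actives have a fitted effect of over 65% in size.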 The essentials:
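Compounds were incubated 1 h at room temperature in the dark with the MSTI probe (4 uM) in PBS pH 7.4, 2% DMSO. Signals were normalized between Acetyl-MSTI and MSTI.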

The test system of assay [6] is Nanoluciferase (engineered Oplophorus gracilirostris luciferase). In words: Primary Nanoluciferase (NLuc) qHTS assay for identification of artifact compounds. (AID 1845222).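 Further: NLuc secreted into diluted conditioned medium of S16 cells; series mostly up to about 54 µM.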 The essentials: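 qHTS format, against NLuc in S16 cell-conditioned medium. Nano-Glo substrate 1:100 was added after 15 min at room temperature. Luminescence was taken after a further 5 min.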

Assay [7] is described as follows: Primary redox qHTS assay for identification of artifact compounds. (AID 1845223). Put shortly: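 Amplex Red (25 uM) and HRP (250 mU/mL) in HBSS, with compounds for 15 min, then 250 uM DTT for 30 min, room temperature, dark. Fluorescence 525/598 nm read; normalized to DMSO and 10 uM DA3003; Hill fit.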

For 48 compounds, Potency and outcome results are on record in PubChem BioAssay (NCATS).

Structures are written as SMILES. Records with an inconclusive call do not appear. Active and inactive are the calls of the source. The call rests on the fitted dose curve; in most records, active means well fitted curve in the direction sought with a large enough effect; inconclusive means small, poorly fitted or top-dose-only effect, or another doubt; inactive means no such curve, though single readings can be large; an effect the other way counts as inactive or inconclusive.

Glutathione peroxidase 1 (Homo sapiens), sequence (P07203 whole entry, looked up): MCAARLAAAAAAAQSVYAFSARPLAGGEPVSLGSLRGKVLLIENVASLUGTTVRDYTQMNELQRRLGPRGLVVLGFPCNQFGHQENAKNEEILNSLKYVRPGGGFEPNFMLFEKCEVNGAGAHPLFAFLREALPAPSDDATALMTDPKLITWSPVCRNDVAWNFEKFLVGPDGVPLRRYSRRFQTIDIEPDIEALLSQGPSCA
Phospholipid hydroperoxide glutathione peroxidase GPX4 (Homo sapiens), sequence (P36969 whole entry, looked up): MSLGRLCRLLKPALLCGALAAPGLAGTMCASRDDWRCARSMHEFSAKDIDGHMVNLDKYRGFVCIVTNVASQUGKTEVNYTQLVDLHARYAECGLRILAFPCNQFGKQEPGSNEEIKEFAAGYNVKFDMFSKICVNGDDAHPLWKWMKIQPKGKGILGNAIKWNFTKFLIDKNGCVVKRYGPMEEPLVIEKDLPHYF
Metallo-beta-lactamase type 2 (Klebsiella pneumoniae), sequence (C7C422 whole entry, looked up): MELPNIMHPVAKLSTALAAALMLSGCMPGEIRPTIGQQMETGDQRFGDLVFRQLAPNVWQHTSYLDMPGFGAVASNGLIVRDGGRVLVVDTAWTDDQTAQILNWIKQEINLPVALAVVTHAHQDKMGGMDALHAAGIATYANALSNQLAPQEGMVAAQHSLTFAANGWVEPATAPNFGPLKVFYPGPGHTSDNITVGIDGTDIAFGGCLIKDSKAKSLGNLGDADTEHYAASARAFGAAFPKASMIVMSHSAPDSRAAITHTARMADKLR

For the compound `C[C@]12CCC(=O)C(O)=C1CC[C@@H]1[C@@H]2CC[C@]2(C)C(=O)CC[C@@H]12`, the Potency result in assay [1] and in assay [2] was “inactive” in each case.
As to `C[C@@H]1O[C@@H](O[C@H]2C[C@@H](O)[C@]3(CO)[C@H]4[C@H](O)C[C@]5(C)[C@@H](C6=CC(=O)OC6)CC[C@]5(O)[C@@H]4CC[C@]3(O)C2)[C@H](O)[C@H](O)[C@H]1O`, the call in assay [3], in assay [4], in assay [5], in assay [6] and in assay [7] was inactive. Also, the Potency entry in assay [1] and in assay [2] was “inactive” in each case.
`CC(C)(C)NCC(O)c1cc(Cl)c(N)c(Cl)c1` (stereo not drawn): the Potency result in assay [1] and in assay [2] was “inactive” throughout.
As to `COc1ccc2c(c1OC)CN1CCc3cc4c(cc3C1C2)OCO4` (stereo not drawn), the Potency result in assay [1] was “inactive”.
As for `C[C@]12CC[C@H]3[C@@H](CCC4=CC(=O)CC[C@@H]43)[C@@H]1CC[C@@H]2OC(=O)CCc1ccccc1`, the Potency result in assay [1] and in assay [2] was “inactive” each time.
Turning to `Clc1ccc(CCC(Cn2ccnc2)Sc2c(Cl)cccc2Cl)cc1` (stereo not drawn), the Potency entry in assay [1] and in assay [2] was “inactive” each time.
For the compound `COC[C@@H](NC(C)=O)C(=O)NCc1ccccc1`, the Potency result in assay [1] and in assay [2] was “inactive” each time.
Consider `CC(C)(C)CC(C)(C)c1ccc(O)cc1`, for which the Potency result in assay [1] and in assay [2] was “inactive” throughout.
For the compound `CC(O)(CS(=O)(=O)c1ccc(F)cc1)C(=O)Nc1ccc(C#N)c(C(F)(F)F)c1` (stereo not drawn), the result in assay [3], in assay [4], in assay [5], in assay [6] and in assay [7] was inactive. Also, the Potency result in assay [1] and in assay [2] was “inactive” in each case.
With `Fc1ccc(C(OCCN2CCN(CCCc3ccccc3)CC2)c2ccc(F)cc2)cc1`, in assay [3], the result was inactive. In addition, the Potency entry in assay [1] and in assay [2] was “inactive” in each case.
For the compound `N[C@@H](Cc1ccc(N(CCCl)CCCl)cc1)C(=O)O`, the Potency result in assay [1] and in assay [2] was “inactive” each time.
Take `c1ccc2c(c1)Nc1ccccc1S2`: the Potency entry in assay [1] and in assay [2] was “inactive” in each case.
As to `N[C@@H]1C[C@H]1c1ccccc1`, the Potency entry in assay [1] and in assay [2] was “inactive” throughout.
Take `CN(C)[C@@H]1C(=O)C(C(N)=O)=C(O)[C@@]2(O)C(=O)C3=C(O)c4c(O)cccc4[C@@](C)(O)[C@H]3C[C@@H]12`: the Potency result in assay [1] and in assay [2] was “inactive” each time.
With `NCC(O)c1ccc(O)cc1` (stereo not drawn), the compound was called inactive in assay [3]. Further, the Potency entry in assay [1] and in assay [2] was “inactive” in each case.
Turning to `CCC(COC(=O)c1cc(OC)c(OC)c(OC)c1)(c1ccccc1)N(C)C` (stereo not drawn), the Potency result in assay [1] and in assay [2] was “inactive” each time.
In the case of `CCCN1CCC[C@@H]2Cc3[nH]ncc3C[C@H]21`, in assay [3], the call was inactive. The Potency entry in assay [1] and in assay [2] was “inactive” in each case.
As to `FC(F)(F)c1cccc(C2=CCN(CCc3ccc4ccccc4c3)CC2)c1`, the Potency entry in assay [1] and in assay [2] was “inactive” throughout.
Regarding `COc1ccc(Cc2nccc3cc(OC)c(OC)cc23)cc1OC`, the Potency entry in assay [1] and in assay [2] was “inactive” each time.
For `CCC1(C2=NCCN2)Cc2ccccc2O1` (stereo not drawn), the compound was classed as inactive in assay [3]. In addition, the Potency result in assay [1] and in assay [2] was “inactive” each time.
`Oc1cccc2cccnc12`: the Potency entry in assay [1] and in assay [2] was “inactive” in each case.
`Cc1cc(SCc2sc(-c3ccc(C(F)(F)F)c(F)c3)nc2C)ccc1OCC(=O)O`: in assay [1], the Potency is 12.8 µM (active). The Potency entry in assay [2] was “inactive”. For the same compound, the compound was called inactive in assay [5] and in assay [6].
For the compound `Oc1ccccc1-c1ccccc1`, the Potency result in assay [1] and in assay [2] was “inactive” in each case.
On to `CC(C)NCC(O)c1ccccc1Cl` (stereo not drawn), for which the Potency entry in assay [1] and in assay [2] was “inactive” each time.
Turning to `CCCC1CCCCN1` (stereo not drawn), the Potency entry in assay [1] and in assay [2] was “inactive” in each case.
As for `CNC(=O)N1N=C(c2ccc(N)cc2)c2cc3c(cc2CC1C)OCO3` (stereo not drawn), the Potency result in assay [1] and in assay [2] was “inactive” each time. Also, the call in assay [4], in assay [6] and in assay [7] was inactive.
As to `COC[C@H]1OC(=O)c2coc3c2[C@@]1(C)C1=C(C3=O)C2CCC(=O)[C@@]2(C)C[C@H]1OC(C)=O` (stereo partly drawn), the Potency entry in assay [1] and in assay [2] was “inactive” each time. In addition, the call in assay [4] and in assay [6] was inactive.
For `CCN(CC)C(=O)N[C@@H]1C=C2c3cccc4[nH]cc(c34)C[C@@H]2N(C)C1`, the Potency result in assay [1] and in assay [2] was “inactive” throughout.
As for `CC(=O)Nc1cc([As](=O)(O)O)ccc1O`, the Potency result in assay [1] and in assay [2] was “inactive” each time.
Consider `CN1CCN(C(=O)O[C@H]2c3nccnc3C(=O)N2c2ccc(Cl)cn2)CC1`, for which the Potency result in assay [1] and in assay [2] was “inactive” each time.
With `CC(C)CC(N(C)C)C1(c2ccc(Cl)cc2)CCC1` (stereo not drawn), the Potency entry in assay [1] and in assay [2] was “inactive” each time.
For `CNC(=O)c1ccc(N2C(=S)N(c3ccc(C#N)c(C(F)(F)F)c3)C(=O)C23CCC3)cc1F`, the Potency result in assay [1] and in assay [2] was “inactive” throughout. In addition, the call in assay [4], in assay [5], in assay [6] and in assay [7] was inactive.
For the compound `Cn1cc(C2=C(c3cn(C4CCN(Cc5ccccn5)CC4)c4ccccc34)C(=O)NC2=O)c2ccccc21`, the Potency entry in assay [1] and in assay [2] was “inactive” each time.
Consider `CN(C)CCN(C)CCc1ccc(Cl)c(Cl)c1`, for which the Potency entry in assay [1] and in assay [2] was “inactive” each time.
For the compound `C#CCN(C)[C@H](C)Cc1ccccc1`, the Potency result in assay [1] and in assay [2] was “inactive” each time.
Regarding `COC1(CS(=O)c2ccccc2)CCN(CCc2c[nH]c3ccc(F)cc23)CC1` (stereo not drawn), the Potency result in assay [1] and in assay [2] was “inactive” throughout.
In the case of `OCCOc1ccccc1`, the Potency result in assay [1] and in assay [2] was “inactive” each time.
As for `C=C(C)[C@H]1Cc2c(ccc3c2O[C@@H]2COc4cc(OC)c(OC)cc4[C@@H]2C3=O)O1`, the Potency entry in assay [1] and in assay [2] was “inactive” in each case.
`Oc1cc(Cl)ccc1Oc1ccc(Cl)cc1Cl`: the Potency result in assay [1] and in assay [2] was “inactive” in each case.
In the case of `O=[N+]([O-])c1cc([As](=O)(O)O)ccc1O`, the Potency result in assay [1] and in assay [2] was “inactive” each time.
On to `O=C1CC[C@@]2(O)[C@H]3Cc4ccc(O)c5c4[C@@]2(CCN3CC2CC2)[C@H]1O5`, for which the Potency entry in assay [1] and in assay [2] was “inactive” in each case.
Take `Oc1ccc(Cl)cc1Cc1ccccc1`: the Potency result in assay [1] and in assay [2] was “inactive” in each case.
Consider `C=C1C[C@@H]2[C@H](CC[C@]3(C)C(=O)CC[C@@H]23)[C@@]2(C)C=CC(=O)C=C12`, for which the Potency result in assay [1] and in assay [2] was “inactive” throughout.
Take `CC(C)=CC1C(C(=O)OCc2cccc(Oc3ccccc3)c2)C1(C)C` (stereo not drawn): the Potency result in assay [1] and in assay [2] was “inactive” throughout.
For the compound `C=CCN1CC[C@]23c4c5ccc(O)c4O[C@H]2C(=O)CC[C@@]3(O)[C@H]1C5`, the Potency entry in assay [1] and in assay [2] was “inactive” in each case.
With `C=C1CC[C@@]2(O)[C@H]3Cc4ccc(O)c5c4[C@@]2(CCN3CC2CC2)[C@H]1O5`, the Potency result in assay [1] and in assay [2] was “inactive” each time.
As for `O=C(O)C(=O)c1cn(Cc2ccccc2)c2ccc(-c3ccc(OC(F)(F)F)cc3)cc12`, the Potency entry in assay [1] is “inactive”. In addition, in assay [2], the Potency is 9.04 µM (active). Moreover, the outcome in assay [4], in assay [5], in assay [6] and in assay [7] was inactive.
As to `C[C@H]1O[C@@H](O[C@H]2[C@@H](O)C[C@H](O[C@H]3[C@@H](O)C[C@H](O[C@H]4CC[C@@]5(C)[C@H](CC[C@@H]6[C@@H]5CC[C@]5(C)[C@@H](C7=CC(=O)OC7)CC[C@]65O)C4)O[C@@H]3C)O[C@@H]2C)C[C@H](O)[C@@H]1O`, the Potency result in assay [1] and in assay [2] was “inactive” each time. Also, the outcome in assay [4], in assay [5], in assay [6] and in assay [7] was inactive.
